{"source": "PubChem BioAssay (EPA / NIEHS)", "note": "The source made the active and inactive calls. How the source made its calls: active means hit-call score of the fitted dose curve at least 0.9, where 1 is the maximum; inactive means score below 0.9.", "data": [{"test_system": "not listed separately", "test": "ATG_NFI_CIS: Attagene CIS-FACTORIAL HepG2 Assay for human Nuclear Factor I (NFI) (AID 2282989)", "conditions": "HepG2 cis-regulatory reporter, NFI response element transcription; actives raise or lower the signal", "outline": "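Transient MRTU transfection of HepG2 → 24 h chemical dosing → total RNA, oligo(dT) RT → PCR, 6-FAM primer extension, HpaI cut → capillary electrophoresis. Endpoint fitted bidirectionally relative to DMSO.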", "values": [{"smiles": "CNC(=C[N+](=O)[O-])NCCSCc1csc(CN(C)C)n1", "outcome": "inactive"}, {"smiles": "CCCCCCC(O)CCCCCCCCCCC(=O)OC", "note": "(stereo not given)", "outcome": "inactive"}, {"smiles": "COC(=O)c1ccccc1", "outcome": "inactive"}, {"smiles": "O=S(=O)(O)c1cccc2ccccc12", "outcome": "inactive"}, {"smiles": "C/C=C(\\C)C(=O)OCC/C=C\\CC", "outcome": "inactive"}, {"smiles": "CC/C=C\\CC/C=C/C(OCC)OCC", "outcome": "inactive"}, {"smiles": "CCO[Si](CCCN)(OCC)OCC", "outcome": "inactive"}, {"smiles": "CCCCCCC1CCC(=O)O1", "note": "(stereo not given)", "outcome": "inactive"}, {"smiles": "O=[N+]([O-])c1ccccc1C(F)(F)F", "outcome": "inactive"}, {"smiles": "CCC(=O)OCc1ccc(OC)cc1", "outcome": "inactive"}, {"smiles": "COc1cccc(OC)c1C(=O)O", "outcome": "inactive"}, {"smiles": "C=C1CC[C@H]2C[C@@H]1C2(C)C", "outcome": "inactive"}, {"smiles": "COC(=O)[C@]1(C)CCC[C@@]2(C)[C@H]1CC=C1C=C(C(C)C)CC[C@@H]12", "outcome": "inactive"}, {"smiles": "Cc1cc2nc3c(=O)[nH]c(=O)nc-3n(C[C@H](O)[C@H](O)[C@H](O)CO)c2cc1C", "outcome": "inactive"}, {"smiles": "Cc1cc(-n2nc3ccc(Cl)cc3n2)c(O)c(C(C)(C)C)c1", "outcome": "inactive"}, {"smiles": "O=C(OCc1ccccc1)c1ccccc1", "outcome": "inactive"}, {"smiles": "c1ccc(CNc2ncnc3nc[nH]c23)cc1", "outcome": "inactive"}, {"smiles": "NC(=O)c1ccc(N)cc1", "outcome": "inactive"}, {"smiles": "CC(=O)Nc1c(I)c(NC(C)=O)c(I)c(C(=O)O)c1I", "outcome": "inactive"}, {"smiles": "CC(C)=CCOC(=O)c1ccccc1", "outcome": "inactive"}, {"smiles": "CC(C)(C)NC(=O)[C@@H]1CN(Cc2cccnc2)CCN1C[C@@H](O)C[C@@H](Cc1ccccc1)C(=O)N[C@H]1c2ccccc2C[C@H]1O", "outcome": "inactive"}, {"smiles": "Oc1cccc2ccccc12", "outcome": "inactive"}, {"smiles": "C=CN1CCCCCC1=O", "outcome": "inactive"}, {"smiles": "CC(=O)CCc1ccccc1", "outcome": "inactive"}, {"smiles": "CNC[C@H](O)[C@@H](O)[C@H](O)[C@H](O)CO", "outcome": "inactive"}, {"smiles": "CN(C)c1ccc(C(c2ccccc2)c2ccc(N(C)C)cc2)cc1", "outcome": "inactive"}, {"smiles": "c1ccc2c(c1)Oc1ccccc1S2", "AC50": "140 µM (active)"}, {"smiles": "CCCCCC[C@@H](O)C/C=C\\CCCCCCCC(=O)O", "AC50": "153 µM (active)"}]}, {"biological_target": "Myc proto-oncogene protein (Homo sapiens) (UniProt P01106)", "sequence (P01106 whole entry, looked up)": "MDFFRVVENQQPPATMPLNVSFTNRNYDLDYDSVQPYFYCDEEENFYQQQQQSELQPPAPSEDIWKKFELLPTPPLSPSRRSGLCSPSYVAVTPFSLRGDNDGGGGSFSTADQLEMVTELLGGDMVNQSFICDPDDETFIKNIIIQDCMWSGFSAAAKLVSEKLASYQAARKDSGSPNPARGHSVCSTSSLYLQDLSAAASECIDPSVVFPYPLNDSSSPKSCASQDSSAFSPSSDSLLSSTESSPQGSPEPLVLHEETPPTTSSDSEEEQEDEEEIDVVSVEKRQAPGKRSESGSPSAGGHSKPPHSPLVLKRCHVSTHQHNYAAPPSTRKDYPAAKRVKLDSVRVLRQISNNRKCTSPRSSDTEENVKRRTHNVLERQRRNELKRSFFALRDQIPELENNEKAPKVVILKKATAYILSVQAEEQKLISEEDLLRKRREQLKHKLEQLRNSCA", "test": "ATG_Myc_CIS: Attagene CIS-FACTORIAL HepG2 Assay for human Myelocytomatosis (Myc) Proto-Oncogene Transcription Factor (AID 2282990)", "conditions": "HepG2, Attagene cis-reporter transcription factor activity; actives raise or lower the signal", "outline": "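HepG2, transient MRTU transfection (cis promoters, endogenous TFs); 24 h dosing; TriZol RNA → oligo(dT) RT → PCR → 6-FAM primer extension → HpaI cut → CE. Bidirectional fit vs DMSO.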", "values": [{"smiles": "CNC(=C[N+](=O)[O-])NCCSCc1csc(CN(C)C)n1", "outcome": "inactive"}, {"smiles": "O=C1CCCCCCCCCCCCCC1", "AC50": "23.6 µM (active)"}, {"smiles": "CCCC(=O)OC/C=C(\\C)CCC=C(C)C", "outcome": "inactive"}, {"smiles": "CCCCCCC(O)CCCCCCCCCCC(=O)OC", "note": "(stereo not given)", "outcome": "inactive"}, {"smiles": "COC(=O)c1ccccc1", "outcome": "inactive"}, {"smiles": "O=C(O)/C=C/C(=O)O", "outcome": "inactive"}, {"smiles": "O=S(=O)(O)c1cccc2ccccc12", "outcome": "inactive"}, {"smiles": "C/C=C(\\C)C(=O)OCC/C=C\\CC", "outcome": "inactive"}, {"smiles": "CC/C=C\\CC/C=C/C(OCC)OCC", "outcome": "inactive"}, {"smiles": "C=CCOCC(CC)(CO)COCC=C", "outcome": "inactive"}, {"smiles": "CN1CCCC1", "outcome": "inactive"}, {"smiles": "CCO[Si](CCCN)(OCC)OCC", "outcome": "inactive"}, {"smiles": "CCCCCCC1CCC(=O)O1", "note": "(stereo not given)", "outcome": "inactive"}, {"smiles": "O=[N+]([O-])c1ccccc1C(F)(F)F", "outcome": "inactive"}, {"smiles": "CCC(=O)OCc1ccc(OC)cc1", "outcome": "inactive"}, {"smiles": "CCc1cc(C(N)=S)ccn1", "outcome": "inactive"}, {"smiles": "CCC(C)=NO", "outcome": "inactive"}, {"smiles": "COc1cccc(OC)c1C(=O)O", "outcome": "inactive"}, {"smiles": "C=C1CC[C@H]2C[C@@H]1C2(C)C", "outcome": "inactive"}, {"smiles": "CCCCCC1CCCC(=O)O1", "note": "(stereo not given)", "outcome": "inactive"}, {"smiles": "COC(=O)[C@]1(C)CCC[C@@]2(C)[C@H]1CC=C1C=C(C(C)C)CC[C@@H]12", "outcome": "inactive"}, {"smiles": "Cc1cc2nc3c(=O)[nH]c(=O)nc-3n(C[C@H](O)[C@H](O)[C@H](O)CO)c2cc1C", "outcome": "inactive"}, {"smiles": "Cc1cc(-n2nc3ccc(Cl)cc3n2)c(O)c(C(C)(C)C)c1", "outcome": "inactive"}, {"smiles": "O=C(OCc1ccccc1)c1ccccc1", "outcome": "inactive"}, {"smiles": "CCCCCCC1CCCC(=O)O1", "note": "(stereo not given)", "outcome": "inactive"}, {"smiles": "c1ccc(CNc2ncnc3nc[nH]c23)cc1", "outcome": "inactive"}, {"smiles": "NC(=O)c1ccc(N)cc1", "outcome": "inactive"}, {"smiles": "CC(=O)Nc1c(I)c(NC(C)=O)c(I)c(C(=O)O)c1I", "outcome": "inactive"}, {"smiles": "CC(C)=CCOC(=O)c1ccccc1", "outcome": "inactive"}, {"smiles": "CC(C)(C)NC(=O)[C@@H]1CN(Cc2cccnc2)CCN1C[C@@H](O)C[C@@H](Cc1ccccc1)C(=O)N[C@H]1c2ccccc2C[C@H]1O", "outcome": "inactive"}, {"smiles": "Oc1cccc2ccccc12", "outcome": "inactive"}, {"smiles": "C=CN1CCCCCC1=O", "outcome": "inactive"}, {"smiles": "Oc1ccc(Oc2ccccc2)cc1", "outcome": "inactive"}, {"smiles": "CC(=O)CCc1ccccc1", "outcome": "inactive"}, {"smiles": "CNC[C@H](O)[C@@H](O)[C@H](O)[C@H](O)CO", "outcome": "inactive"}, {"smiles": "CN(C)c1ccc(C(c2ccccc2)c2ccc(N(C)C)cc2)cc1", "outcome": "inactive"}, {"smiles": "c1ccc2c(c1)Oc1ccccc1S2", "outcome": "inactive"}, {"smiles": "CCCCCC[C@@H](O)C/C=C\\CCCCCCCC(=O)O", "outcome": "inactive"}, {"smiles": "CC[N+](CC)(CC(=O)Nc1c(C)cccc1C)Cc1ccccc1", "note": "(tested in a mixture with another compound)", "outcome": "inactive"}]}, {"test_system": "not listed separately", "test": "ATG_NF_kB_CIS: Attagene CIS-FACTORIAL HepG2 Assay for human Nuclear Factor Kappa B (NF-kB) (AID 2282991)", "conditions": "HepG2 Attagene cis-factorial NF-kB reporter mRNA; actives raise or lower the signal", "outline": "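Readout is reporter transcript level, gain or loss versus DMSO, measured 24 h post-dose via RT-PCR, fluorescent labelling and capillary electrophoresis. Human HepG2 liver cells carried transiently transfected CIS reporter constructs reflecting endogenous factors.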", "values": [{"smiles": "CNC(=C[N+](=O)[O-])NCCSCc1csc(CN(C)C)n1", "outcome": "inactive"}, {"smiles": "O=C1CCCCCCCCCCCCCC1", "outcome": "inactive"}, {"smiles": "CCCC(=O)OC/C=C(\\C)CCC=C(C)C", "outcome": "inactive"}, {"smiles": "CCCCCCC(O)CCCCCCCCCCC(=O)OC", "note": "(stereo not given)", "outcome": "inactive"}, {"smiles": "COC(=O)c1ccccc1", "outcome": "inactive"}, {"smiles": "O=C(O)/C=C/C(=O)O", "outcome": "inactive"}, {"smiles": "C/C=C(\\C)C(=O)OCC/C=C\\CC", "outcome": "inactive"}, {"smiles": "CC/C=C\\CC/C=C/C(OCC)OCC", "AC50": "100 µM (active)"}, {"smiles": "C=CCOCC(CC)(CO)COCC=C", "outcome": "inactive"}, {"smiles": "CN1CCCC1", "outcome": "inactive"}, {"smiles": "CCO[Si](CCCN)(OCC)OCC", "outcome": "inactive"}, {"smiles": "CCC(=O)OCc1ccc(OC)cc1", "outcome": "inactive"}, {"smiles": "CCc1cc(C(N)=S)ccn1", "outcome": "inactive"}, {"smiles": "C=C1CC[C@H]2C[C@@H]1C2(C)C", "outcome": "inactive"}, {"smiles": "CCCCCC1CCCC(=O)O1", "note": "(stereo not given)", "outcome": "inactive"}, {"smiles": "COC(=O)[C@]1(C)CCC[C@@]2(C)[C@H]1CC=C1C=C(C(C)C)CC[C@@H]12", "outcome": "inactive"}, {"smiles": "Cc1cc2nc3c(=O)[nH]c(=O)nc-3n(C[C@H](O)[C@H](O)[C@H](O)CO)c2cc1C", "outcome": "inactive"}, {"smiles": "O=C(OCc1ccccc1)c1ccccc1", "outcome": "inactive"}, {"smiles": "c1ccc(CNc2ncnc3nc[nH]c23)cc1", "outcome": "inactive"}, {"smiles": "NC(=O)c1ccc(N)cc1", "outcome": "inactive"}, {"smiles": "CC(C)=CCOC(=O)c1ccccc1", "outcome": "inactive"}, {"smiles": "Oc1cccc2ccccc12", "outcome": "inactive"}, {"smiles": "Oc1ccc(Oc2ccccc2)cc1", "outcome": "inactive"}, {"smiles": "CC(=O)CCc1ccccc1", "outcome": "inactive"}, {"smiles": "CNC[C@H](O)[C@@H](O)[C@H](O)[C@H](O)CO", "outcome": "inactive"}, {"smiles": "CN(C)c1ccc(C(c2ccccc2)c2ccc(N(C)C)cc2)cc1", "outcome": "inactive"}, {"smiles": "c1ccc2c(c1)Oc1ccccc1S2", "outcome": "inactive"}, {"smiles": "CCCCCC[C@@H](O)C/C=C\\CCCCCCCC(=O)O", "outcome": "inactive"}]}]}
